# Source: PubChem BioAssay
# Rows were chosen to be rich in hits. Some 1.8% of all compounds tested hit in one or more screens of this group.
# PKD1 kinase inh = inhibitors of human PKD1 kinase; Q15139; PKD1 kinase fluorescence polarization assay; inhibition, % (no concentration beside the values); actives 0.056% (n = 200,000)
# LANA-H2A inh = blocks KSHV LANA binding to histone H2A/H2B; Q9QR71; cell-free LANA-H2A/H2B peptide, fluorescence polarization; inhibition, % (test concentration not listed); actives 0.6% (n = 320,000); in the data active means inhibition mostly above about 10%, no sharp cut-off; inactive means mostly below about 6.7%
# GRK2 aptamer HTS = human GRK2 inhibition via aptamer displacement; inhibition of aptamer binding, % at 10 µM; P25098; actives 0.59% (n = 330,000); AID 488847; bead flow cytometry, FAM-aptamer displacement from GRK2;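 active means inhibition of aptamer binding above 40%, roughly 3 SD of noise, on plates passing a quality check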;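 further: median bead fluorescence of bound FAM aptamer so fluorescent compounds give negative values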
# VLA-4 inh = inhibition in a human VLA-4 binding assay; P13612; VLA-4 expressing cells, ligand binding flow cytometry; inhibition, % (about 7 µM as worked out from the volumes in the protocol); actives 0.2% (n = 330,000)
# DSG3 Ab inh = inhibitors of pemphigus antibody binding to human desmoglein-3. P32926. DSG3-coupled beads, scFv-anti-DSG3-GFP binding, flow cytometry; active compounds read low. binding (percent of control), % at 10 µM. actives 0.48% (n = 310,000). AID 588358;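 active means binding more than 3 SD below its plate's average and above zero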;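 further: hits lower antibody fragment binding to DSG3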
# HDAC3 inhib = blocks human histone deacetylase 3; AID 2718; recombinant HDAC3, fluorogenic peptide/trypsin coupled, fluorescence; actives 0.15% (n = 320,000); inhibition, % at 8.3 µM; O15379; in the data active means inhibition above about 26%, passing the limit was not always enough
# Target sequence (O15379 whole entry, looked up): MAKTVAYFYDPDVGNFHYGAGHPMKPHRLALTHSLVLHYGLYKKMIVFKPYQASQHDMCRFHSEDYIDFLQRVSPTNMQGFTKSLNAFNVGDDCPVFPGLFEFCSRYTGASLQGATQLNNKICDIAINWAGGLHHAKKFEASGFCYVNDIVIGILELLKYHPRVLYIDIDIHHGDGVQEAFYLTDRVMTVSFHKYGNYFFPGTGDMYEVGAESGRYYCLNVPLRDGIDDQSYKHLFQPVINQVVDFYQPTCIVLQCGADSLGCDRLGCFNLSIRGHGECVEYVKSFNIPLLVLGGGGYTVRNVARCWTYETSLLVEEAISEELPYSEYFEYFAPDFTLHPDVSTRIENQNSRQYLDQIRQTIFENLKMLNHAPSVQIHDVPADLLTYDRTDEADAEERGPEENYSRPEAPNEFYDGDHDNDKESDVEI
# GRK2 inh confirm = human GRK2 inhibition confirmation, cherry pick 1. AID 504451. aptamer displacement, % at 10 µM. bead-bound GRK2, FAM-aptamer displacement, flow cytometry. shares compounds with GRK2 aptamer HTS. actives 4% (n = 2,000);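 active means aptamer displacement above 40%, near three times the noise of non-fluorescent compounds, on plates passing quality checks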;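 further: negative values mostly reflect intrinsic compound fluorescence rather than true enhancement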
# Aptamer quench = counter-screen for GRK2 aptamer inhibitors: fluorescent aptamer quenchers; shares compounds with GRK2 aptamer HTS; Fluorescent RNA aptamer beads, quenching, flow cytometry; active compounds read high; fluorescence change (kMESF span), kMESF (test concentration not listed); 110 tested, under 10 active; AID 504521;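 active means compounds whose bead fluorescence drops by more than 37 kMESF across the dose range, marking them as dye quenchers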
# Aptamer quench SP = counter-screen for GRK2 aptamer inhibitors: fluorescent aptamer quenchers; 2,000 tested, under 10 active; Carboxyfluorescein RNA aptamer on beads, flow cytometry quenching; active compounds read low; fluorescence response (% of DMSO), % at 10 µM; shares compounds with GRK2 aptamer HTS; AID 504580;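 active means compounds that quench the bead-bound fluorescent RNA probe, cutting fluorescence to under half of the solvent control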;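 further: counterscreen run without GRK2 so only probe quenching by compound is measured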
# GRK2 confirm 2 = human GRK2 inhibition confirmation, cherry pick 2 | AID 504782 | shares compounds with GRK2 aptamer HTS | inhibition of aptamer binding, % at 10 µM | 360 tested, under 10 active | bead-bound GRK2, FAM-aptamer displacement, flow cytometry;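 active means inhibition of aptamer binding above 40%, about triple the noise seen with nonglowing compounds, on plates passing quality control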;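 further: negative values mostly come from compounds that fluoresce themselves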
# FAM quench SP = quenches fluorescent RNA aptamer, GRK2 hit artifact; AID 588494; carboxyfluorescein RNA aptamer beads, flow cytometry quenching; active compounds read low; 360 tested, under 10 active; shares compounds with GRK2 aptamer HTS; fluorescence response vs DMSO, % at 10 µM;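 active means response vs DMSO under 50%, meaning signal dropped by over half, treated as fluorescence quencher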;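 further: labelled aptamer on streptavidin beads without GRK2 as a quench counter-screen; 100% = bead fluorescence of DMSO wells and lower means quenching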
# * marks the source's active call; other numbers are inactive results; ? = inconclusive; · = not tested or not shown. Unless noted, no stated cut-off is given here; in the data, active means inhibition above about 50%; inactive means the rest.
SMILES,PKD1 kinase inh,LANA-H2A inh,GRK2 aptamer HTS,VLA-4 inh,DSG3 Ab inh,HDAC3 inhib,GRK2 inh confirm,Aptamer quench SP,others
Cc1ccc(-c2nn(-c3ccccc3)cc2C2CC(c3ccccc3)=NN2C(=O)CCC(=O)O)cc1 (stereo unspecified),·,0,1,4,104,7,·,·,
COc1cc(OC)c(C2=NOC(C(=O)O)C2)cc1Cl (stereo unspecified),-11,-2,2,4,103,0,·,·,GRK2 confirm 2=-26;FAM quench SP=100
Cn1c(=O)c2c(ncn2CC(=O)Nc2nnc(Cc3ccccc3)s2)n(C)c1=O,3,-3,0,3,92,-8,·,·,
O=C(COC(=O)c1cc(=O)c2ccccc2o1)NCc1ccccc1,·,·,·,·,100,·,·,·,
CC(C)=NOc1nc(N2CCOCC2)nc(N2CCOCC2)n1,·,-2,0,10,104,-5,·,·,
N#CC1=C2SCN(Cc3ccco3)CN2C(=O)CC1c1c(F)cccc1Cl (stereo unspecified),-6,1,88*,-18,95,?,-3,100,
CN(C)c1ccc(/C=N/N=C2/SC(CC(=O)O)C(=O)N2c2ccc(O)cc2)cc1 (stereo unspecified),-8,1,2,-2,107,-1,·,·,
CN(C(=O)c1cccc(Nc2ccc(-c3ccc4c(c3)OCCO4)nn2)c1)C1CCCCC1,4,-1,0,-8,119,4,4,103,
NC(=O)COC(=O)c1cc(-c2ccco2)nc2ccccc12,·,4,6,1,88,-5,·,·,
CCOC(=O)COn1c(-c2cccc(Cl)c2)nc2ccc([N+](=O)[O-])cc21,-5,-10,0,2,105,13,·,·,
OCC1CCCN(c2nc(CN3CCCCC3)nc3scc(-c4ccccc4)c23)C1 (stereo unspecified),3,1,0,-2,112,1,0,101,
C[C@H](NC(=O)C1CCN(S(=O)(=O)c2ccccc2)CC1)C(=O)NCc1ccccn1,·,2,2,4,121,-4,·,·,
Cc1ccc2oc(C(=O)N(C)Cc3ccon3)c(C)c2c1,·,1,92*,4,102,1,-1,104,
COc1ccc(CNC(=O)N[C@@H](CC(C)C)C(=O)O)cc1OC,·,-3,3,-3,94,·,·,·,
O=C(COC(=O)Cc1ccc(-c2ccccc2)cc1)NCc1ccc(F)cc1,0,1,8,0,19*,20,-1,99,
O=C(Nn1cnnc1)c1ccc(Cl)cc1[N+](=O)[O-],·,-2,93*,21,100,-2,-4,101,
Cc1ccc(C)c(C(=O)CC2(O)C(=O)Nc3ccccc32)c1 (stereo unspecified),-6,0,0,-1,99,-7,·,·,
Cc1ccc(N2CC(O)Cn3c2nc2c3c(=O)[nH]c(=O)n2C)cc1 (stereo unspecified),·,2,0,8,117,0,·,·,
O=C(Nc1ccccc1N1CCOCC1)c1cc(=O)[nH]c2ccccc12,·,2,82*,-19,·,3,6,99,
CCC(CC)CN1CCN=C1N(C)C,·,3,0,0,100,-7,·,·,
O=C(NNc1cccc([N+](=O)[O-])c1)/C(=C\c1cccnc1)NC(=O)c1ccccc1,·,-3,0,1,·,8,·,·,
COc1ccc(S(=O)(=O)N2CCCCC2)cc1NC(=O)CCNC(=O)c1ccc(Cl)cc1,·,2,47*,2,50*,-1,0,104,GRK2 confirm 2=-8;FAM quench SP=106
COc1ccc(C(=S)Nc2ccc(C)cc2)cc1,5,4,100*,-7,106,-5,-2,98,
O=C(COC(=O)c1ccc2c(c1)OCO2)NCc1ccc2c(c1)OCO2,-8,0,3,3,103,-1,·,·,
CCC1CCCCN1Cc1nc2c(c(=O)n(C)c(=O)n2C)n1CCC(C)C (stereo unspecified),-4,1,4,-14,101,-2,0,102,
SMILES,PKD1 kinase inh,LANA-H2A inh,GRK2 aptamer HTS,VLA-4 inh,DSG3 Ab inh,HDAC3 inhib,GRK2 inh confirm,Aptamer quench SP,others
CCOC(=O)C1=C(C(=O)OCC)c2ccc(OC)c(OC)c2C1,·,·,·,·,91,·,·,·,
COc1ccc(C(=O)NCc2ccc3c(c2)cc(C)n3C)cc1OC,-3,0,5,6,109,-4,1,96,
O=C(COC(=O)/C=C/c1ccc(OC(F)F)cc1)Nc1cccc(S(=O)(=O)N2CCOCC2)c1,·,0,0,7,94,11,·,·,
Nc1c(CNCc2nnn(Cc3ccccc3)c2N)nnn1Cc1ccccc1,·,·,·,·,102,·,·,·,
O=C(N/N=C/c1cccnc1)c1cc(O)c(O)c(O)c1,·,-1,44*,3,89,5,-9,99,
Cc1ccc(NC(=O)c2sccc2C)nc1,·,0,0,10,100,3,·,·,
Cc1ccc(C)c(N2CCN(C(=O)c3ccc(N4CCOCC4)c([N+](=O)[O-])c3)CC2)c1,·,-1,4,4,113,-2,·,·,
Cc1ccc(CNC(=O)CCC2CCCN(C(=O)c3ccc4c(c3)OCO4)C2)o1 (stereo unspecified),1,2,45*,7,94,3,-2,93,
COc1ccccc1CNC(=O)COC(=O)c1cc(-c2ccco2)nc2ccccc12,2,-5,49*,5,97,2,34,97,
O=C(NC1CCCCCC1)C1CCN(S(=O)(=O)c2ccc(F)cc2)CC1,-9,0,0,-9,101,1,·,·,
CC(C)CNC(=S)N1CCN(c2nc3ccccc3s2)CC1,1,-1,42*,-8,104,1,0,98,
O=C1C(=O)c2ccc(-c3ccccc3)cc2-c2ccccc21,0,0,66*,15,97,1,15,105,
